LDHA block: qHTS assay for inhibitors of human lactate dehydrogenase; 480,000 compounds, 0.15% hits; AID 1347041, 2019; activity change, % (values are at about 110 or 230 µM); purified LDHA, NADH/diaphorase-resazurin fluorescence; hits give low values; L-lactate dehydrogenase A chain (Homo sapiens), P00338; in the data active means activity change below about -30%; inconclusive means mostly about -25% to -30%;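 further: plate controls were DMSO wells for no effect and wells without enzyme for full effect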
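Human LDH5 at 2 nM final in Tris HCl pH 7.4 with 0.06 mM NADH and 0.2 mM pyruvate, reacted 5 minutes at room temperature. Remaining NADH coupled via diaphorase/resazurin; resorufin fluorescence read at 0 and 20 minutes, normalized to enzyme-free and DMSO wells.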
Akt phos inh: HTS Assay for Inhibitors of Akt Phophorylation: Primary Screen; Neuro2A IGF-stimulated pAkt S473 HTRF, 20 min; hits give low values; activity change, % for hits at 50 µM; 360,000 compounds, 0.32% hits; AID 651550, 2012; in the data active means activity change below about -80%; inconclusive means mostly about -51% to -80%; further: on the % scale 0 is the no-effect control and ±100 the full control effect
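Neuro2A cells (4,500/well, DMEM with 0.5% FBS) were treated with compound at a single 50 µM final concentration, stimulated with 6 nM IGF for 20 min at 37 °C, and lysed. Phospho-Akt Ser473 was read by HTRF as 665/615 ratio ×10^4.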
D3 antag: qHTS of D3 Dopamine Receptor Antagonist: qHTS. D(3) dopamine receptor (Homo sapiens), P35462. D3R cells, DiscoveRx beta-arrestin luminescence, antagonist mode; hits give low values. max response, negative = inhibition, %. 360,000 compounds, 2.5% hits; in the data active means max response below about -50%; inconclusive means no clear call, values can overlap the other calls; further: on the % scale 0 is the no-effect control and ±100 the full control effect
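Cells plated overnight at 1500 cells/well, then exposed to library compounds with dopamine controls for 90 minutes at 37 degrees C. DiscoveRx reagent added for 30–60 minutes at room temperature; luminescence read, quantitative HTS format.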
DRD3 agonist: qHTS of D3 Dopamine Receptor Agonist: qHTS; D(3) dopamine receptor (Homo sapiens), P35462; D3R DiscoveRx beta-arrestin cells, luminescence, 90 min; max activation, %; 410,000 compounds, 0.58% hits; AID 652048, 2013; in the data active means max activation above about 30%; further: 0% is about no effect
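Agonist mode: compounds and dopamine controls were applied to plated cells for 90 min at 37 degrees C after an overnight attachment at 1500 cells/well. Luminescent read-out followed 30 - 60 minutes at room temperature with DiscoveRx detection reagent.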
RGS4 inh: Inhibitors of Regulator of G Protein Signaling (RGS) 4: qHTS | Regulator of G-protein signaling 4 (Homo sapiens), P49798 | Transcreener GDP fluorescence polarization, RGS4-accelerated GTP hydrolysis | Potency, µM (titrated, usually from 114 µM), for the others: top-dose activity change, negative = inhibition, hits mostly inhibitors | 390,000 compounds, 0.039% hits | AID 504845, 2011; active means well fitted inhibition curve with a large enough effect; inconclusive means small, poorly fitted or top-dose-only effect; inactive means no such curve, though single readings can be large or run the other way; further: potency means the concentration at half of the fitted maximal effect; on the % scale 0 is the no-effect control and ±100 the full control effect; nearly all actives have a fitted effect of over 75% in size
Target sequence (P49798 whole entry, looked up): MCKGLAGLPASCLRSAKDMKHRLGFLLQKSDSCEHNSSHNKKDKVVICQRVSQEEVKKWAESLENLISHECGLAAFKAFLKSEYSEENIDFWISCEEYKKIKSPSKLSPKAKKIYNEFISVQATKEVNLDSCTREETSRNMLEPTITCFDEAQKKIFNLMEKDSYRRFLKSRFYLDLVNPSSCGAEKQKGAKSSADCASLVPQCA
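MLSMR compounds (23 nl, pin-transferred) preincubated 10 min at room temperature with a 500nM (2x) first reagent, then RGS4 at 900nM (2x) plus Transcreener GDP mix added; fluorescence polarization (620/688 nm) read before and after 90 min at 30 °C.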
PI4K2A inh: qHTS for small molecular inhibitors of PI4K2A | Phosphatidylinositol 4-kinase type 2-alpha (Homo sapiens), Q9BTU6 | purified PI4K2A, ADP-Glo luminescence, 1 h; hits give low values | activity change, negative = inhibition, % at 76.9 µM | 420,000 compounds, 0.13% hits; in the data active means activity change below about -50%; inconclusive means mostly about -30% to -49%;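 further: -100% = wells without enzyme as full effect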
Target sequence (Q9BTU6 whole entry, looked up): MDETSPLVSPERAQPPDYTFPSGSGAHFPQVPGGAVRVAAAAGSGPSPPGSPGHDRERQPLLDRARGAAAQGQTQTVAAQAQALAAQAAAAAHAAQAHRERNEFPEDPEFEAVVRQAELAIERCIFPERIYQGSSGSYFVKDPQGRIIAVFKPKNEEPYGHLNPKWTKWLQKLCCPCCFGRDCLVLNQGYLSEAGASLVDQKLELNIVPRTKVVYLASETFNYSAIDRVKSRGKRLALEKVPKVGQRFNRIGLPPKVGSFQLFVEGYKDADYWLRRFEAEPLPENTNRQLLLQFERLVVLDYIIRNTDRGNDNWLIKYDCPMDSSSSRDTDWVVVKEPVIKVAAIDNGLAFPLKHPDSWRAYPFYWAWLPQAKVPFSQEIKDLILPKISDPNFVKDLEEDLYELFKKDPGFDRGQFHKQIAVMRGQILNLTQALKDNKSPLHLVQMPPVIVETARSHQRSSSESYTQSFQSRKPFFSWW
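Compounds are screened against recombinant PI4K2A using PI as substrate and ATP, the latter dispensed at 300 microM. Reactions run one hour at ambient temperature before ADP-Glo detection; full inhibition defined by wells lacking enzyme.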
Starred values were filed as active, the others as inactive; ! = a repeat was not active; [ ] = another dose, or the depositor's remark. Shown are actives, neighbours in structure and some others; about 2.8% of the full set was active somewhere.

`COc1ccc(/C=C/c2ccccc2)cc1[C@H]1[C@H]2C=CC[C@@H](C)[C@@H]2C(=O)N1Cc1ccccc1` gave LDHA block 0, Akt phos inh inactive, D3 antag -53*, DRD3 agonist -22, RGS4 inh -21% and PI4K2A inh -2.
Screening COc1ccc(C(C)=O)cc1CN(C)CC(=O)Nc1cccc(F)c1 returned LDHA block -9.
Screening Cc1cccc(-c2nc(-c3cc4ccc(C)cc4[nH]c3=O)no2)c1 returned LDHA block -19.
Screening O=C1C2CCCN2C(=O)N1CCCCN1CCN(c2ccccc2)CC1 (stereo not drawn) returned LDHA block 0, Akt phos inh inactive, D3 antag -24, DRD3 agonist 30, RGS4 inh 16% and PI4K2A inh 2.
Screening CC(NCCOCCOc1ccccc1)c1ccccc1 (stereo not drawn) returned LDHA block -1, Akt phos inh inactive, D3 antag -2, DRD3 agonist -8, RGS4 inh -36% and PI4K2A inh 5.
For CCOc1ccc2c(=O)c(Oc3cccc(C)c3)coc2c1 the results were LDHA block -5.
For CNc1cncc(-c2cc(C)c(O)c(C)c2)n1 the results were LDHA block 7, Akt phos inh inactive, D3 antag -3, DRD3 agonist 76* and PI4K2A inh 2.
`Cc1cc2oc(C(=O)NCC(c3cccs3)N3CCOCC3)cc(=O)c2cc1C` (stereo not drawn) gave LDHA block 0.
`O=C(NC(c1ccccc1)c1ccsc1)C1CCN(Cc2ccccc2)CC1` (stereo not drawn) gave LDHA block -6, D3 antag inconclusive, DRD3 agonist -18 and PI4K2A inh 7.
Screening COCCN1CCN(C(=O)c2cc(COc3ccc(F)c(F)c3)on2)CC1 returned LDHA block -5, Akt phos inh inactive, D3 antag 1, DRD3 agonist -4, RGS4 inh 5% and PI4K2A inh -4.
Cc1ccc(OCC(O)CN2CCN(c3ccccc3)CC2)cc1 (stereo not drawn) was read as LDHA block 5, Akt phos inh inactive, D3 antag -75*, DRD3 agonist 10, RGS4 inh 24% and PI4K2A inh 6.
C=CCn1c(N)cc(=O)nc1SCC(=O)N1CCN(c2ccc(F)cc2)CC1 was read as LDHA block 1, Akt phos inh inactive, D3 antag -153*, DRD3 agonist -8, RGS4 inh 0% and PI4K2A inh -4.
For COCCCNCCOCCOc1ccc(C)cc1[N+](=O)[O-] the results were LDHA block -20, Akt phos inh inactive, D3 antag -54*, DRD3 agonist -4, RGS4 inh -33% and PI4K2A inh 10.
`O=C(Nc1ccc(N2CCN(C(=O)c3ccccc3)CC2)c(Cl)c1)c1ccc(Br)o1` gave LDHA block -1, Akt phos inh -86%*, D3 antag 16, DRD3 agonist 24, RGS4 inh -28% and PI4K2A inh 6.
N#Cc1cccc(NC(=O)CCc2ncc(-c3ccccc3Cl)o2)c1 was read as LDHA block 3.
For CCOC(=O)C1C(c2ccccc2F)NC(=O)NC1(O)C(F)(F)F (stereo not drawn) the results were LDHA block -2.
`O=C(CCS(=O)(=O)Cc1ccccc1)Nc1nc2c(s1)CCCC2` gave LDHA block -4, Akt phos inh inactive, D3 antag -103*, DRD3 agonist -11, RGS4 inh 4% and PI4K2A inh 0.
For Cc1cc(C)c(NC(=O)C2CCCN2C)c(C)c1 (stereo not drawn) the results were LDHA block -9, Akt phos inh -101%*, D3 antag -11, DRD3 agonist 11, RGS4 inh 16% and PI4K2A inh 1.
Screening Cc1nn(-c2ccccc2)c(C)c1NC(=O)COc1ccc(C#N)cc1 returned LDHA block -8, Akt phos inh inactive, D3 antag 19, DRD3 agonist 1, RGS4 inh -7% and PI4K2A inh -5.
`Cn1c(=NC(=O)C2CCN(S(=O)(=O)c3cccs3)CC2)sc2ccccc21` gave LDHA block -2, Akt phos inh -91%*!, D3 antag 11, DRD3 agonist 9, RGS4 inh 0% and PI4K2A inh 9.
`Nc1nccnc1C(=O)NCC(c1ccccc1)c1c[nH]c2ccccc12` (stereo not drawn) gave LDHA block -1.
`O=C(O)CCN1CCc2ccccc2C1c1ccncc1` (stereo not drawn) gave LDHA block -1, Akt phos inh inactive, D3 antag -58*, DRD3 agonist -4, RGS4 inh 3% and PI4K2A inh 0.
`COc1ccc(C(=O)C2CCN(CC(=O)Nc3ccc(C)cc3)CC2)cc1` gave LDHA block -8, Akt phos inh inactive, D3 antag -113*, DRD3 agonist -31, RGS4 inh 8% and PI4K2A inh -7.
For COCC(N)(c1ccccc1)c1nc2ccccc2n1C (stereo not drawn) the results were LDHA block -7, Akt phos inh inactive, D3 antag -89*, DRD3 agonist 1, RGS4 inh 23% and PI4K2A inh 1.
CCOCCOC(=O)C(C)Oc1ccc2c(=O)c(Oc3cccc(C)c3)c(C(F)(F)F)oc2c1 (stereo not drawn) was read as LDHA block 7.
For Cc1cc2c(C)nc(N/N=C/c3ccc([N+](=O)[O-])cc3)nc2o1 the results were LDHA block -9, Akt phos inh inactive, D3 antag -5, DRD3 agonist 3, RGS4 inh -44% and PI4K2A inh -2.
`CC(C)(C)n1ncc2c(=O)n(CC(=O)OCc3ccccc3)cnc21` gave LDHA block 0, Akt phos inh inactive, D3 antag inconclusive, DRD3 agonist 5, RGS4 inh 2% and PI4K2A inh -8.
For CCC(=O)c1ccccc1OCCN1CCN(CC)CC1 the results were LDHA block -17, Akt phos inh inactive, D3 antag -24, DRD3 agonist 0, RGS4 inh -58%[56.9 µM] and PI4K2A inh -1.

Assay outcomes deposited in PubChem BioAssay by National Center for Advancing Translational Sciences (NCATS).
